In the supplement of paper PMC13380429:

System: Vero E6 infected with SARS-CoV-2
Assay: inhibition of SARS-CoV-2 cytopathic effect; higher = more antiviral protection, active = above 15
Settings: 48 h

Measured: inhibition of SARS-CoV-2 cytopathic effect

Cc1cc(Nc2nc(N[C@@H](C)c3ncc(F)cn3)ncc2Cl)[nH]n1
inactive: 1 nM -1.19% | 8.33 nM -0.46% | 100 nM -0.68% | 833.33 nM 0.25% | 10000 nM 0.25%

FCc1ccc(OCCOc2ccc(Cl)cc2Cl)c(Cl)n1
inactive: 1 nM 2.16% | 8.33 nM 2.42% | 100 nM 2.11% | 833.33 nM 1.12% | 10000 nM 1.65%

N=C(N)NCc1cccc(I)c1 [iobenguane]
inactive: 1 nM -1.82% | 8.33 nM -0.29% | 100 nM 1.79% | 833.33 nM 2.26% | 10000 nM 6.21%

Cc1c(N)nc([C@H](CC(N)=O)NC[C@H](N)C(N)=O)nc1C(=O)N[C@H](C(=O)N[C@H](C)[C@@H](O)[C@H](C)C(=O)N[C@H](C(=O)NCCc1nc(-c2nc(C(=O)NCCC[S+](C)C)cs2)cs1)[C@@H](C)O)[C@@H](OC1OC(CO)C(O)C(O)C1OC1OC(CO)C(O)C(OC(N)=O)C1O)c1cnc[nH]1 (stereo not given in full) [bleomycin]
inactive: 1 nM -3.91% | 8.33 nM -1.18% | 100 nM -1.47% | 833.33 nM -11.3% | 10000 nM -21.5%

Clc1cccc(/C=N/N=C/c2cccc(Cl)c2)c1 [3,3'-dichlorobenzaldazine]
inactive: 1 nM 2.78% | 8.33 nM 1.74% | 100 nM 1.33% | 833.33 nM 1.92% | 10000 nM 1.46%

Cc1nccc2[nH]c(=O)ccc12 [medorinone]
inactive: 1 nM -1.14% | 8.33 nM -4.65% | 100 nM 1.27% | 833.33 nM -0.3% | 10000 nM -3.87%

O=c1c2ccccc2nc2n1CCc1c-2[nH]c2ccccc12 [rutaecarpine]
inactive: 1 nM -1.97% | 8.33 nM 0.36% | 100 nM -0.87% | 833.33 nM 0.6% | 10000 nM -0.59%

COc1ccc(-c2ccc(=N)n(CCCC(=O)O)n2)cc1 [gabazine]
inactive: 1 nM 0.8% | 8.33 nM 2.86% | 100 nM 5.99% | 833.33 nM -1.31% | 10000 nM -0.62%

CC(=O)NCC(=O)N[C@H](CCC(=O)O)C(=O)O [N-acetylglycyl-D-glutamic-acid]
inactive: 1 nM 1.3% | 8.33 nM -0.41% | 100 nM -0.4% | 833.33 nM -0.04% | 10000 nM 1.12%

CS(=O)(=O)c1ccc([C@@H](O)[C@@H](CF)NC(=O)C(Cl)Cl)cc1 [florfenicol]
inactive: 1 nM -5.27% | 8.33 nM -3.73% | 100 nM -3.16% | 833.33 nM 0.63% | 10000 nM -0.52%

CCc1cn([C@H]2C[C@H](O)[C@@H](CO)O2)c(=O)[nH]c1=O [edoxudine]
inactive: 1 nM 2.72% | 8.33 nM 2.12% | 100 nM 0.77% | 833.33 nM 1.82% | 10000 nM -0.51%

Nc1nccc2c1ncn2C1C=C(CO)C(O)C1O (stereo not given) [3-deazaneplanocin-A]
inactive: 1 nM 0.46% | 8.33 nM 1.89% | 100 nM 3.16% | 833.33 nM 5.38% | 10000 nM -3.44%

COc1nccc(-c2c(-c3ccc(F)cc3)ncn2C2CCNCC2)n1
inactive: 1 nM -7.74% | 8.33 nM 0.83% | 100 nM -2.49% | 833.33 nM -2.73% | 10000 nM 7.05%

Cn1c(=O)c2c(ncn2CC(=O)O)n(C)c1=O [acefylline]
inactive: 1 nM -0.43% | 8.33 nM 3.14% | 100 nM 12.4% | 833.33 nM 0.66% | 10000 nM 0.73%

CN[C@H](C(=O)N[C@H](C(=O)N(C)[C@H](/C=C(\C)C(=O)O)C(C)C)C(C)(C)C)C(C)(C)c1ccccc1 [taltobulin]
inactive: 1 nM -0.53% | 8.33 nM -1.55% | 100 nM -0.97% | 833.33 nM -1.63% | 10000 nM -1.03%

Cc1cccc(C(=O)O)c1O [hydroxytoluic-acid]
inactive: 1 nM -9.06% | 8.33 nM -7.41% | 100 nM -5.24% | 833.33 nM -2.47% | 10000 nM -10.5%

CC1=C(/C=C/C(C)=C/C=C/C(C)=C/C=C/C=C(C)/C=C/C=C(C)/C=C/C2=C(C)C(=O)[C@@H](O)CC2(C)C)C(C)(C)C[C@H](O)C1=O [astaxanthin]
inactive: 1 nM -9.22% | 8.33 nM -11% | 100 nM -9.1% | 833.33 nM -8.76% | 10000 nM -11.5%
